High-throughput results (PubChem)
The list is not random: actives were taken first. Their share in the collection is about 19%.
ELG1 repair inh = blocks ELG1-dependent DNA repair in HEK293T cells; HEK293T ELG1-luciferase reporter, luminescence, 16 h; DNA damage induced by 5-fluorouridine; Potency, µM (top dose mostly 46.1 µM), inactives show top-dose activity change, negative = inhibition, hits mostly inhibitors; actives 2.3% (n = 330,000); AID 504467; also: potency is read from the fitted curve at half-maximal effect; nearly all actives have a fitted effect of over 55% in size
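Luminescence from the luciferase reporter, measured 30 min after ONE-Glo reagent at room temperature, was the read-out. Beforehand, 2,000 cells per well were exposed for 16 hr at 37 °C to 5-fluorouridine together with compound or vehicle.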
DT40 TDP1 no CPT = qHTS for Inhibitors of human tyrosyl-DNA phosphodiesterase 1 (TDP1): qHTS in cells in absence of CPT; DT40 Tdp1-/- hTDP1 cells, no CPT, ATP luminescence, 48 h; Potency, µM (highest dose often 46.2 µM), without a hit: top-dose activity change, negative = growth inhibition, most hits filed as inhibitors; actives 15% (n = 420,000); AID 686978, 2013; also: potency is read from the fitted curve at half-maximal effect; nearly all actives have a fitted effect of over 55% in size
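Stably hTDP1-transfected Tdp1-null chicken DT40 cells were treated with library compounds minus camptothecin and grown for at least 48 hr at 37 °C, after which cellular ATP was quantified by luminescence.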
TDP1 block = TDP1 (human) enzyme inhibition; recombinant TDP1, AlphaScreen DNA substrate cleavage; Potency, µM (top dose mostly 130 µM), without a hit: top-dose activity change, negative = inhibition, hits mostly inhibitors; AID 485290; actives 0.28% (n = 350,000); also: potency is read from the fitted curve at half-maximal effect; nearly all actives have a fitted effect of over 40% in size
Target sequence (Q9NUW8 whole entry, looked up): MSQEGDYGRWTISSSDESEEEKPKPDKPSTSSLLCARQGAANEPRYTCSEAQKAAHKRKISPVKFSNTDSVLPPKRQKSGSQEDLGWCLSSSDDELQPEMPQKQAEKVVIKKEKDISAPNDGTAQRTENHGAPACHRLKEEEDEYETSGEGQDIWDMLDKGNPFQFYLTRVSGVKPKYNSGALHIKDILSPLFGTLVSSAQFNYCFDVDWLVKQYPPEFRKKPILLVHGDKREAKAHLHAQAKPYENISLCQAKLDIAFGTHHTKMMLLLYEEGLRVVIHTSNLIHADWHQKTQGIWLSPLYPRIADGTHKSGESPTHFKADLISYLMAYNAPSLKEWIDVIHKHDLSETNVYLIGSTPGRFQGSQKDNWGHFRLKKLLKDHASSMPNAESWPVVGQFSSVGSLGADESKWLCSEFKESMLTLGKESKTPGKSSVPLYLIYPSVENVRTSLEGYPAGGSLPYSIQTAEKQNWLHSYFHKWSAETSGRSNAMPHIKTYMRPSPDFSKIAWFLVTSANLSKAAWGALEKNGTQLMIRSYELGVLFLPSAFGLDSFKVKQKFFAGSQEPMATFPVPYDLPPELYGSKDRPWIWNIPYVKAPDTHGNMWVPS
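Tdp1 1 nM final; 15 min RT w/ cpd; substrate 15 nM, 5 min; beads 10 ug/ml, 10 min; AlphaScreen read. Neg ctrl: no enzyme.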
DT40 TDP1 CPT = growth inhibition of DT40 Tdp1-/-;hTDP1 cells with camptothecin (screen for TDP1 inhibitors) | chicken DT40 Tdp1-/-;hTDP1 cells + 20 nM CPT, ATP luminescence, 48 h | Potency, µM (series often up to 46.2 µM), without a hit: at the top dose activity change, negative = growth inhibition, actives largely listed as inhibitors | actives 12% (n = 420,000); also: potency is read from the fitted curve at half-maximal effect; nearly all actives have a fitted effect of over 55% in size
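Chicken DT40 Tdp1-/- cells complemented with human TDP1, 400 cells/well, exposed to compounds plus 20 nM camptothecin for at least 48 h at 37 C; viability read as ATP content by CellTiter-Glo luminescence.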
IL-1B inflam inh = inhibitors of inflammasome signaling (IL-1 beta secretion); activity change, % at 57.5 µM; THP-1 LPS/ATP IL-1B secretion, AlphaLISA, 16 h; stronger effect = lower value; actives 4.7% (n = 360,000); AID 743279; in the data active = activity change below about -50%; inconclusive = mostly about -30% to -49%
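THP-1 cells pretreated 1 hr with compounds (up to 57.5 uM final), then stimulated with LPS (250 ng/mL final) plus ATP (1.25 mM final); secreted IL-1B measured by AlphaLISA after 16 hr, decreased signal indicating inhibition.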
Giardia killer = kills Giardia lamblia; AID 540267; Giardia lamblia trophozoite viability; activity change, % at 7.66 µM, hits read low; actives 0.15% (n = 340,000); in the data active = activity change below about -80%; inconclusive = between about -30% and that limit;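 also: parasites exposed to compound for two days anaerobically before the ATP read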
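Viability, read as ATP luminescence: trophozoites at 100 cells/well, compound added, 48 hrs anaerobic at 37 deg C, then 15-30 min room-temperature development before reading.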
Starred values were filed as active, the others as inactive; ? = inconclusive; / = no result shown; [ ] = remark or other dose. Unless noted, calls follow the shape of the dose curve; as a rule, active = well fitted curve in the direction sought with a large enough effect; inconclusive = small, poorly fitted or top-dose-only effect, or another doubt; inactive = no such curve, though single readings can be large; an effect the other way counts as inactive or inconclusive. % is scaled to controls: 0 for no effect and ±100 for the full control effect.

SMILES | ELG1 repair inh | DT40 TDP1 no CPT | TDP1 block | DT40 TDP1 CPT | IL-1B inflam inh | Giardia killer
CCS(=O)(=O)N1Cc2cc(C(=O)NCC3CC3)nc(-c3cccc(-c4cccnc4)c3)c2[C@@H]1CCO | / | 26µM* | / | ? | -5 | /
CC(C)c1ccc(OCC(=O)Nc2cc(-c3ccccc3)no2)cc1 | / | -26% | -1% | -19% | / | /
COc1cc(NC(=O)c2ccco2)c(OC)cc1NC(=O)CSc1ncc(-c2ccc(F)cc2)[nH]1 | ? | 26µM* | -2% | ? | -15 | 10
O=C(Nc1nc(-c2ccc(F)cc2)cs1)C1CCCO1 (configuration not stated) | ? | ? | 0% | ? | -56* | 8
COc1ccc(C(=O)NCc2cc(C)nc3ccccc23)cc1 | ? | ? | -2% | ? | 99 | -16
COc1cc(CCc2ccccc2)c(C(=O)O)c(O)c1CC=C(C)C | / | 18µM* | / | 23µM* | -27 | 7
COc1ccc(N(CC(=O)NCc2ccc(Cl)cc2)S(=O)(=O)c2c(C)n[nH]c2C)cc1 | 8% | -16% | 2% | 2% | -9 | 14
Nc1c(C(=O)NCc2ccc(F)cc2)c2nc3ccccc3nc2n1CCCN1CCOCC1 | ? | 18µM* | -5% | ? | -10 | 5
O=C(NCC(c1cccnc1)N1CCc2ccccc2C1)C(=O)Nc1ccccc1 (configuration not stated) | / | ? | 8% | 21µM* | / | /
CCS(=O)(=O)N1CCC(C(=O)NCCC(C)C)CC1 | / | 0% | 8% | -1% | / | /
COc1ccc(-c2cn(Cc3ccc4c(c3)C(=O)c3ccccc3C4=O)nn2)cc1 | -7% | ? | / | ? | -7 | 0
COc1ccc(CCNC(=O)C(=O)NCc2cccs2)cc1OC | -2% | 29µM* | 0% | ? | 28 | 38
CC1(C(=O)Nc2cnc3ccccc3c2)CCN1CCc1ccccc1 (configuration not stated) | / | 18µM* | / | ? | -27 | /
CCOc1ccc(CCNC(=O)CN2C(=O)CCSc3ccccc32)cc1 | 11% | ? | / | 5% | -11 | -13
CN(C)S(=O)(=O)N(CC(=O)Nc1ccc2ccccc2c1)c1ccccc1 | 23µM* | -24% | -2%[56.1 µM] | -4% | 4 | -9
O=C(CN(C(=O)CNS(=O)(=O)c1ccccc1)c1ccc(F)cc1)NCc1ccco1 | -5% | 2% | 11%[0.0935 µM] | 18% | -7 | -7
Cc1cc(C)cc(NC(=O)C2CCCN2S(=O)(=O)c2ccc3c(c2)CCCC(=O)N3)c1 (configuration not stated) | / | ? | 5% | ? | / | /
CCCNC(=O)c1cccc(S(=O)(=O)N2CC3(C)CC2CC(C)(C)C3)c1 (configuration not stated) | 0% | ? | -2% | ? | 2 | -26
CCOC(=O)[C@]12CCCC=C1N(Cc1ccc(Cl)cc1Cl)C(=O)[C@H](CC(=O)NCC1CCCCC1)C2 | / | ? | / | 23µM* | -62* | /
CC(C)NC(=S)N1CCN(C/C=C/c2ccccc2)CC1 | -13% | -25% | 8% | -3% | -15 | 7
Cc1ccc(-n2nc(CO)c(C(=O)NCCCc3ccccc3)n2)cc1C | / | -24% | 9% | -19% | / | /
O=C(Nc1ccc(Cl)c(S(=O)(=O)N2CCOCC2)c1)c1cccs1 | 26µM* | ? | 0% | ? | -10 | 1
COc1cc(C(=O)Nc2cccc(NC(=O)c3cccs3)c2)cc(OC)c1OC | 8.2µM* | 21µM* | / | 21µM* | -27 | 8
Cc1ccc(NC(=O)c2ccc(NS(=O)(=O)c3cccc4cccnc34)cc2)cc1 | -9% | -24% | / | ? | ? | 19
Cc1cccc(C2CC(c3ccc(Br)cc3)Nc3nc(N)nn32)c1 (configuration not stated) | -1% | 23µM* | 5% | 21µM* | -14 | -7
SMILES | ELG1 repair inh | DT40 TDP1 no CPT | TDP1 block | DT40 TDP1 CPT | IL-1B inflam inh | Giardia killer
COc1ccc(C2=Nn3c(nnc3-c3ccccc3OC)SC2)cc1 | / | / | 0% | / | / | /
O=C(N/N=C1\C/C(=N\NC(=O)c2ccncc2)c2ccccc21)c1ccncc1 | 0% | ? | 9% | ? | 28 | 7
CC(C)N(C(=O)/C=C/c1cccc([N+](=O)[O-])c1)C(C)C | 18% | ? | 4% | -15% | -5 | 22
O=C(NCCc1ccccc1)C(=O)NCC1OCCN1S(=O)(=O)c1cc(F)ccc1F (configuration not stated) | -18% | ? | / | ? | -18 | 2
CCOC(=O)c1ccc(NC(=O)C2CCCO2)cc1 (configuration not stated) | ? | -11% | 1% | -18% | ? | -13
C/C(=N\NC(=O)c1cc(-c2cccnc2)nc2ccccc12)c1ccccc1O | ? | 3.7µM* | 0% | 4.6µM* | 63 | -7
CC(C)C#Cc1ccc2c(c1)O[C@@H](CN(C)S(=O)(=O)c1cn(C)cn1)[C@@H](C)CN([C@H](C)CO)S2(=O)=O | / | ? | / | ? | -2 | /
CCOC(=O)c1ccc(NC(=S)NCc2ccc(F)cc2)cc1 | / | ? | / | ? | 15 | 4
C=CCS/C(N)=N\N=C\c1cc(Br)cc([N+](=O)[O-])c1O | -22% | 7.3µM* | 6% | ? | 9 | 5
COc1ccc(S(=O)(=O)N2CCCCCC2)cc1C(=O)Nc1cc(C)ccn1 | ? | ? | 2% | 21µM* | -27 | -2
COc1ccc(N(C)S(=O)(=O)c2ccc3c(c2)n(C)c(=O)c(=O)n3C)cc1 | / | -7% | -5% | -5% | / | /
O=C(Cn1c(SCc2cccc(F)c2)nc2cccnc21)Nc1ccc(F)c(Cl)c1 | / | 15µM* | 1% | 26µM* | / | /
COc1ccccc1C(CCNCc1ccccc1)c1ccc(OC(C)C)cc1 (configuration not stated) | ? | 21µM* | / | 16µM* | -89* | 9
CC1(C)CC(=O)c2cc(C(=O)Nc3ccc(Cl)cc3)c(=O)[nH]c2C1 | / | 2% | 4% | -1% | / | /
Cc1ccc(NC(=O)Cn2c(=O)n(CC(=O)NCCc3ccccc3)c(=O)c3ccccc32)cc1C | / | 3.3µM* | 0%[12.3 µM] | ? | / | /
CCN(CC)S(=O)(=O)c1ccc(NN)nc1 | ? | ? | 8% | 21µM* | 86 | -6
CC(C)NC(=O)CN1CCC(c2nc3ccccc3[nH]2)CC1 | -1% | 1% | 4% | -5% | 2 | -2
Cc1cccc(C)c1NC(=O)C(c1ccc(-c2ccccc2)cc1)n1c(=O)c(-c2ccco2)nc2ccccc21 (configuration not stated) | / | ? | / | ? | 9 | /
